Experimental data reported in PubChem BioAssay AID485346 (Sanford-Burnham Center for Chemical Genomics, 2010).
Out of some 330,000 compounds screened, about 10,000 (3%) were called active.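 The calls were made as follows: active = inhibition of at least 50% at 8 µM in the primary screen; inactive = the rest.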 The list comes from a sample in which actives are over-represented; it also holds similar structures and randomly drawn compounds.

Molecular target: Protein Mdm4 (Homo sapiens) + E3 ubiquitin-protein ligase Mdm2 (Homo sapiens) (UniProt O15151+Q00987)
Sequence (O15151 whole entry, looked up): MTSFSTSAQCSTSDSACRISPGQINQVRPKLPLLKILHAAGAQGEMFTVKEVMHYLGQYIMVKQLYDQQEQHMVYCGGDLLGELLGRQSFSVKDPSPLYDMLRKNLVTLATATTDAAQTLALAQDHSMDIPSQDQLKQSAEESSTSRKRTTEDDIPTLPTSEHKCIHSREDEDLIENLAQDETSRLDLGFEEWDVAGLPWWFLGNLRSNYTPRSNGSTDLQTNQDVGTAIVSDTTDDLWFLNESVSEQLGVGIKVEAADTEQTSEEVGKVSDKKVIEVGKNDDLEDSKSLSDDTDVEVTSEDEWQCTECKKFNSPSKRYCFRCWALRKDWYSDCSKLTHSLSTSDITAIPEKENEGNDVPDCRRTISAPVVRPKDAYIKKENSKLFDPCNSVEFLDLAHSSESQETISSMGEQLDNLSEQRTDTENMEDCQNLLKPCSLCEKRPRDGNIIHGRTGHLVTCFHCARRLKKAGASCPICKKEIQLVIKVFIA
Sequence (Q00987 whole entry, looked up): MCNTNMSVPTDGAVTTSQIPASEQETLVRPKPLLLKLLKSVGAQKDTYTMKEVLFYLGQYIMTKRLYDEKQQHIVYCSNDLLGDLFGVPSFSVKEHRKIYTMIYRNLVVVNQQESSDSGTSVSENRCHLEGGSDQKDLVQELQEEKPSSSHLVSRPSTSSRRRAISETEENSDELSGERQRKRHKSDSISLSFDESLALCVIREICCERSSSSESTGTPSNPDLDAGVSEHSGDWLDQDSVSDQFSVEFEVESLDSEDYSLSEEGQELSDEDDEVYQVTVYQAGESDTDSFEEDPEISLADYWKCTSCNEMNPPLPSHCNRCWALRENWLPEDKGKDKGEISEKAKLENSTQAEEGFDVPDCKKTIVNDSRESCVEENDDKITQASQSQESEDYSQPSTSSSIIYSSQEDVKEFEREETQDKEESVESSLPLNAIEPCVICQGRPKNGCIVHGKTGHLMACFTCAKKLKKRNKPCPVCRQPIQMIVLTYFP
Assay: inhibitors of human Mdm2-MdmX association, primary screen, cell-based, luminescence, split luciferase, SaOS-2, uHTS (AID 485346)
Conditions: SaOS-2 split-luciferase Mdm2/MdmX complementation, at 8 µM, active compounds read high

Structure (SMILES) | inhibition
Cc1cc(C)nc(NC(=O)/C=C/c2ccc(Cl)cc2)n1 | 6.82% (inactive)
COn1c(=O)c(=O)n(OC)c2ccccc21 | -14.5% (inactive)
COc1ccc(CN2[C@@H](CC(=O)O)c3cc(F)ccc3S2(=O)=O)cc1 | -1.99% (inactive)
Cc1ccc(S(=O)(=O)NCCC(=O)OCC(=O)N(C)c2ccccc2)cc1 | -1.91% (inactive)
Brc1c(CSc2nncc3ccccc23)nc2ccccn12 | 21.7% (inactive)
CCc1cc2c(=O)n(-c3ccccc3)c(SCC(=O)O)nc2s1 | 0.424% (inactive)
COc1ccc(S(=O)(=O)N2CCN(C(=O)N(C)C)C2C)cc1 (configuration not stated) | -11.6% (inactive)
COc1ccc(Cl)cc1NC(=O)CN(C)C(=O)c1cc2ccccc2cc1OC | 29.4% (inactive)
COC(=O)c1ccccc1NC(=O)C1(S(=O)(=O)c2ccc(Cl)cc2)CC1 | -0.27% (inactive)
CCOC(=O)c1c(C)oc2cc(Sc3ccccc3)c(O)c(O)c12 | 34.7% (inactive)
Oc1ccccc1C1=NN(c2ccccc2)C(c2ccccc2)C1 (configuration not stated) | 58.3% (active)
C=CCNC(=S)NNc1ncnc2sc3c(c12)CC(C)(C)OC3 | 10.5% (inactive)
Cc1noc(C)c1S(=O)(=O)N(C)C[C@H]1Oc2c(NC(=O)Nc3ccc4c(c3)OCO4)cccc2C(=O)N([C@H](C)CO)C[C@@H]1C | 23.1% (inactive)
OC(CNCCc1ccc(Cl)cc1Cl)COc1ccccc1 (configuration not stated) | -3.6% (inactive)
CCS(=O)(=O)NCCc1ccc(OC)c(OC)c1 | 18.8% (inactive)
CC1(C)Cc2nc3sc4c(SCC(=O)NC(c5ccccc5)c5ccccc5)ncnc4c3cc2CO1 | 71.8% (active)
Cc1ccc2nc(N(CCN(C)C)C(=O)C3=COCCO3)sc2c1 | 23.3% (inactive)
C=CCNC(=O)/C=C/c1ccc(C(C)C)cc1 | -111% (inactive)
Cc1cccc2cc(CN(Cc3nnnn3Cc3ccccc3)C3CCCC3)c(=O)[nH]c12 | 13.2% (inactive)
Cc1occc1-c1nnc(SCC(=O)NC2(C#N)CCCC2)n1C | 22.7% (inactive)
COc1ccc(Cn2c(=S)[nH]c3cc(C(=O)N4CCCCC4)ccc3c2=O)cc1 | 14.8% (inactive)
CCCn1c(O)c(CN2CCCC(C)C2)c(C)c(C#N)c1=O (configuration not stated) | -48.3% (inactive)

Structure (SMILES) | inhibition
CCOC(=O)C1=CN(Cc2ccc(Br)cc2)S(=O)(=O)NC1C (configuration not stated) | 12.1% (inactive)
CCOc1ccccc1C1CC(c2cccc(NS(C)(=O)=O)c2)=NN1C(=O)c1ccccc1 (configuration not stated) | 8.21% (inactive)
Oc1c(Br)cccc1/C=N/Nc1c(F)c(F)c(F)c(F)c1F | 82.4% (active)
CCOc1cc(CNCc2ccccn2)ccc1OCC(=O)NC(C)(C)C | -2.81% (inactive)
CC(C)(O)C(=O)NN(C(=O)c1ccccc1)c1cccc(Br)c1 | -9.41% (inactive)
COc1ccc(/C=C(/CC(=O)Nc2ccc(C)cc2)c2nc3ccccc3s2)cc1 | -25.3% (inactive)
CCOc1ccc(-c2nc(N)ncc2-c2ccccc2OC)c(O)c1 | 11.3% (inactive)
O=C(NCc1ccncc1)c1cccc(NS(=O)(=O)c2ccc(F)c(F)c2)c1 | -23.7% (inactive)
Nc1ccc(C(=O)Nc2ccccc2N)cc1 | 54.8% (active)
COc1cccc(NC(=O)c2cc(S(=O)(=O)N3CCc4ccccc43)cn2C)c1 | 32% (inactive)
COc1cc(C)cc(CN2CCC(Cc3ccccc3)CC2)c1O | -29.4% (inactive)
NC(=O)CC(NC(=O)Cc1ccc(Br)cc1)c1ccc(NC2CC3CCC2C3)c([N+](=O)[O-])c1 (configuration not stated) | 9.79% (inactive)
O=C(Cc1ccc2c(c1)CCCC2)Nc1ccccc1Cl | -28.4% (inactive)
COc1ccc(C(=O)/C=C/c2cccnc2)c(OC)c1 | 54.3% (active)
CC(=O)c1c(C)[nH]c(C(=O)OCC(=O)Nc2c(C)n(C)n(-c3ccccc3)c2=O)c1C | 11.3% (inactive)
Cc1ccc(N2C(=O)c3ccccc3C2(O)c2ncc[nH]2)cc1 (configuration not stated) | 11% (inactive)
COc1ccc(-c2c(C)cc3oc(=O)cc(-c4ccccc4)c3c2C)cc1F | 2.64% (inactive)
COc1cc(/C=C2/SC(=S)N(Cc3ccccc3)C2=O)cc(OC)c1O | 11.8% (inactive)
Cc1cc(C)n(-c2ccc(NC(=O)C3CCCCN3C(=O)c3cccs3)cc2)n1 (configuration not stated) | 12% (inactive)
N#CCc1ccc(OC(=O)c2cccnc2)cc1 | 12.8% (inactive)
O=C(/C=C/c1ccc(OCc2c(F)cccc2Cl)cc1)N1CCOCC1 | 88.9% (active)
O=C(Nc1cccc(-c2cccc(Cl)c2)c1)C1CCN(C2CCC2)CC1 | 63% (active)

Structure (SMILES) | inhibition
CC(=NC1CCN(Cc2ccccc2)CC1)c1c(O)[nH]c(=O)[nH]c1=O | 10.7% (inactive)
Cc1onc(-c2ccc(Cl)cc2)c1-c1ccnn1S(=O)(=O)c1ccc(Cl)cc1 | 16.6% (inactive)
CCc1ccc(OCC2c3cc(OC)c(OC)cc3CCN2C(C)=O)cc1 (configuration not stated) | 6.86% (inactive)
CC(C)N1CCc2c(sc(NC(=O)Cc3ccccc3)c2C#N)C1 | -40.8% (inactive)
Cc1sc2nc(CC(N)=O)[nH]c(=O)c2c1-c1ccccc1 | -7.25% (inactive)
CCOC(=O)/C(=C\c1ccc([N+](=O)[O-])cc1)C(=O)c1cc(C(C)=O)c(Nc2ccccc2)s1 | 99.3% (active)
CCN(Cc1ccccc1)S(=O)(=O)c1cc2c3c(c1)CCN3C(=O)CC2 | -8.54% (inactive)
CCSc1nc(O)c(C(c2cccc(OC)c2)c2c(O)nc(SCC)[nH]c2=O)c(=O)[nH]1 | -27.3% (inactive)
C[C@@H](C(=O)N1CCNCC1)n1cc(CCC(=O)O)nn1 | 3.92% (inactive)
Cc1cc(C)nc(S/C=C/C(=O)c2ccccc2)n1 | 65.8% (active)
O=C(CCNC(=O)c1ccccc1)Nc1nc2ccccc2s1 | -16.2% (inactive)
COC(=O)C1=C(N)Oc2cc(C)[nH]c(=O)c2C1c1ccc(Cl)cc1 (configuration not stated) | -16.2% (inactive)
Cc1nc2ccccc2n1CC(=O)N/N=C/c1cccnc1 | 25.2% (inactive)
CCn1cc(CN2CCC(C(=O)Nc3cccc(-c4cccc(Cl)c4)c3)CC2)cn1 | 73% (active)
COc1ccc(C2(CNC(=O)Cc3ccc(OC)c(OC)c3)CCCC2)cc1 | 10.1% (inactive)
O=C(CNc1ccccc1N1CCCC1=O)Nc1cc(Cl)ccc1-n1cncn1 | 0.059% (inactive)
CCOc1ncccc1C(=O)Nc1ccc(S(=O)(=O)Nc2nc(C)cc(C)n2)cc1 | -16.7% (inactive)
O=C(Nc1nc(-c2cccnc2)cs1)c1ccccc1F | -52.4% (inactive)
O=C(CN1C(=O)/C(=C\c2ccccc2F)SC1=S)Nc1nc2ccccc2s1 | -22.4% (inactive)
Cc1ccc(N(NC(=O)C(C)(C)O)C(=O)c2ccccc2)cc1C | -3.58% (inactive)
CC1=C(C(N)=O)C(c2ccc(F)cc2)n2nc(CCCO)nc2N1 (configuration not stated) | 1.82% (inactive)
O=c1oc2ccccc2cc1-c1cn(-c2ccccc2)c(=S)[nH]1 | 88.3% (active)

Structure (SMILES) | inhibition
Cc1ccc2nc(-c3ccncc3)cc(C(=O)Nc3ccc4c(c3)OCCO4)c2c1 | 60.7% (active)
COc1ccccc1C(=O)NCC(=O)NCCSc1ccc(Br)cc1 | 12.7% (inactive)
CCCCCCSc1ccc([C@@H]2[C@H]3C(=O)N(CC)C(=O)[C@H]3[C@]3(C(=O)OC)CCCCN23)cc1 | 29.8% (inactive)
O=C1/C(=C/c2ccc(F)cc2)SC(=S)N1CCCC(=O)N1CCCCC1CCO (configuration not stated) | 81.8% (active)
COc1ccc(NC(=O)CN(C)C(=O)c2cccc(S(=O)(=O)N3CCN(c4ccccc4)CC3)c2)cc1 | 17% (inactive)
COc1cc(CC(=O)N/N=C/c2ccccc2)c([N+](=O)[O-])cc1OC | 10.3% (inactive)
CCn1nccc1C(=O)Nc1ccc(Cl)c(Cl)c1 | 28.3% (inactive)
COc1ccc(/C=C/C(=O)Nc2ccc(C)cc2)cc1S(=O)(=O)N1CCOCC1 | 18.3% (inactive)
CCCC(=O)Nc1nc2ccc(NC(=O)c3cccnc3)cc2s1 | 56.4% (active)
C=CC[C@@H](Cc1ccc(F)cc1)C(=O)OC[C@H]1CCCN1C(=O)[C@H](CC=C)CC(=O)N(CCO)Cc1ccccc1 | 38.8% (inactive)
CCN(C(=O)CSc1nnnn1-c1ccc(OC)cc1)C1CCS(=O)(=O)C1 (configuration not stated) | -4.86% (inactive)
CC12CCC(C(=O)N(NC(=O)c3ccccc3O)C1=O)C2(C)C (configuration not stated) | 61.1% (active)
CCOc1ccc2nc(Cl)c(C3CC(c4ccccc4)=NN3C(=O)c3cccs3)cc2c1 (configuration not stated) | 95% (active)
CC(C)(C)n1nc(Cc2cccc3ccccc23)c(C#N)c1N | -12% (inactive)
COc1ccc(C(O)(C2CCCCC2)C(CN2CCCC2)c2ccccc2)cc1 (configuration not stated) | 33.8% (inactive)
CC(C)(C)NS(=O)(=O)CC12CCC(CC1=O)C2(C)C (configuration not stated) | 8.21% (inactive)
COc1ccccc1CNC(=O)COC(=O)c1cccs1 | -8.99% (inactive)
CCCC1C(=O)N2C(N(C)C)=Nc3ccc(C)cc3N2C1=O (configuration not stated) | 15.1% (inactive)
COCc1c(C(=O)N/N=C(\C)c2ccncc2)nnn1-c1nonc1N | -11.6% (inactive)
CC1=NN(c2cccc(Cl)c2)C(=O)C12CC(C)=C(C)CS2 (configuration not stated) | 6.51% (inactive)
Cc1csc(=O)n1CCC(=O)OCC(=O)NNC(=O)c1ccc(Br)cc1 | 8.79% (inactive)
